Data reported in PubChem BioAssay AID651899 (Broad Institute, 2012).
Entries with a potency or affinity are not part of this list. Active and inactive are the calls of the source. The rule behind the calls is not given here.

Experiment: cytotoxicity in HEK293 cells, dose response, cytotoxicity control, cell-based, plate reader, cherry-pick (AID 651899);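 note: cells exposed to compound for 48 hours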
Settings: series mostly up to 26 µM

With `C=C(C)n1c(=O)n(Cc2ccccc2C)c2ccccc21` as the compound, how does the outcome read?
The outcome was “inactive”.

For `O=C(C1CCCN(S(=O)(=O)c2cccnc2)C1)N1CCn2c1nc1ccccc12` (stereo unspecified), which outcome is on record?
The outcome was “inactive”.

For `O=C(Nc1ncc2c(n1)CC(c1ccccc1)CC2=O)c1ccco1` (stereo unspecified), which outcome is on record?
Its outcome is “inactive”.

Which outcome does the source give for `Nn1c(SC/C=C/c2ccccc2)nnc1-c1cccnc1` here?
Its outcome is “inactive”.

For `Nc1cc(C(=O)O)ccc1Nc1ccccc1`, which outcome is on record?
Its outcome is “inactive”.

For `O=C(C[n+]1cc(-c2ccc(Cl)cc2)n2c1CCC2)N1c2ccccc2Sc2ccccc21`, which outcome is on record?
The outcome was “inactive”.

For `COc1ccc(NC(=O)c2cnc(C)cn2)cc1-n1cnnn1`, which outcome is on record?
The outcome was “inactive”.

With `O=C(Nc1ccc2c(c1)[C@H]1C[C@@H](CC(=O)N3CCc4ccccc4C3)O[C@H](CO)[C@H]1O2)c1cccnc1` as the compound, how does the outcome read?
Its outcome is “inactive”.

For `Cc1c(OC(C)C(=O)NCC2CCC(C(=O)O)CC2)ccc2c1oc(=O)c1ccccc12` (stereo unspecified), which outcome is on record?
The outcome was “inactive”.

For `C[C@@H](C(=O)N1CCN(Cc2ccc3c(c2)OCO3)CC1)n1nnc2ccccc2c1=O`, which outcome is on record?
Its outcome is “inactive”.

Which outcome does the source give for `O=C(c1ccccc1F)N1CC[C@@H]2[C@H]1c1cc(Br)ccc1N[C@@H]2CO` here?
The outcome was “inactive”.

For `O=C(COc1ccc2ccc(=O)oc2c1)N1CCN(c2ccc(F)cc2)CC1`, which outcome is on record?
The outcome was “inactive”.

Which outcome does the source give for `Cc1ccc(S(=O)(=O)N(C)C)cc1NC(=O)CSc1nncs1` here?
Its outcome is “inactive”.

With `CCOC(=O)CNC(=O)c1sc2ncnc(N3CCc4ccccc4C3)c2c1C` as the compound, how does the outcome read?
The outcome was “inactive”.

With `COc1cc(/C=C/C(=O)Nc2cccnc2)cc(OC)c1OC` as the compound, how does the outcome read?
The outcome was “inactive”.

For `CO[C@H]1CN(C)C(=O)c2ccc(NC(C)=O)cc2OC[C@@H](C)N(C(=O)c2ccc(F)cc2)C[C@H]1C`, which outcome is on record?
Its outcome is “inactive”.

With `CC(=O)c1ccc(C(=O)N2CCCC(CO)(Cc3ccccc3C)C2)s1` (stereo unspecified) as the compound, how does the outcome read?
Its outcome is “inactive”.

For `Cc1c(NC(=O)c2cc3ccccc3o2)cccc1-n1cnnn1`, which outcome is on record?
The outcome was “inactive”.

For `O=C(Nc1ncc2c(n1)CC(c1ccco1)CC2=O)c1ccco1` (stereo unspecified), which activity change, negative = cytotoxicity is on record?
Its activity change, negative = cytotoxicity is 20% [at 6 µM] (inactive).

For `N#Cc1ccc(-c2ccc3c(c2)[C@@H]2[C@@H](CCN2C(=O)c2ccc(F)cc2)[C@@H](CO)N3)cc1`, which outcome is on record?
The outcome was “inactive”.

Which outcome does the source give for `Cc1cccc(C2c3[nH]c4ccccc4c3CCN2C(=O)CN2CCOC2=O)n1` (stereo unspecified) here?
Its outcome is “inactive”.

With `Cc1cccc(C(=O)NC2CCN(CC(=O)Nc3ccccc3Cl)CC2)c1` as the compound, how does the outcome read?
Its outcome is “inactive”.

For `C=C(C)CSc1nc(N)c2c3c(sc2n1)CCC3`, which outcome is on record?
Its outcome is “inactive”.

With `O=C(Nc1cccnc1)c1ccc(N2CCCC2)c([N+](=O)[O-])c1` as the compound, how does the outcome read?
The outcome was “inactive”.

Which outcome does the source give for `COc1ccc(C2c3c(oc4ccc(Cl)cc4c3=O)C(=O)N2CCN2CCOCC2)cc1` (stereo unspecified) here?
The outcome was “inactive”.

With `O=C(CSc1n[nH]c(-c2cccnc2)n1)Nc1ccnc2ccccc12` as the compound, how does the outcome read?
Its outcome is “inactive”.

With `CC(=O)c1ccc(N2CCN(c3ncccn3)CC2)c([N+](=O)[O-])c1` as the compound, how does the outcome read?
Its outcome is “inactive”.

Which outcome does the source give for `COc1cc(C(=O)N2Cc3cc4ccccc4nc3C2C)cc(OC)c1OC` (stereo unspecified) here?
Its outcome is “inactive”.

With `Cc1cc(NC(=O)CN(C)S(=O)(=O)c2cnc[nH]2)ccc1Br` as the compound, how does the outcome read?
Its outcome is “inactive”.

For `CN(C)C(=O)C[C@@H]1C[C@@H]2c3cc(NC(=O)c4cccnc4)ccc3O[C@@H]2[C@@H](CO)O1`, which outcome is on record?
The outcome was “inactive”.

Which outcome does the source give for `CCN1[C@H](C(=O)NCc2ccccc2)[C@@H](CO)[C@@H]2Cn3c(ccc(-c4cccnc4)c3=O)[C@@H]21` here?
Its outcome is “inactive”.

With `COc1ccc(C(C)NC(=O)Nc2ccc(C(C)=O)cc2)cc1OC` (stereo unspecified) as the compound, how does the outcome read?
Its outcome is “inactive”.

Which outcome does the source give for `Cc1ccccc1S(=O)(=O)NCC[C@H]1CC[C@@H](NC(=O)Nc2cccc(F)c2)[C@H](CO)O1` here?
The outcome was “inactive”.

Which outcome does the source give for `O=C(Nc1cccnc1)c1ccc(Cl)c(Cl)c1` here?
The outcome was “inactive”.

For `CCOc1ccc(CCNC(=O)c2cnc(C)cn2)cc1OCC`, which outcome is on record?
The outcome was “inactive”.

For `Clc1ccc(CSc2nnc(-c3cccnc3)o2)cc1`, which outcome is on record?
Its outcome is “inactive”.
